# Reference: PubChem BioAssay (NCATS)
# Records with an inconclusive call do not appear. Entries that show only a call come without a potency. Calls of active or inactive are those of the source. Calls come from the whole dose curve; as a rule, active = well fitted curve in the direction sought with a large enough effect; inconclusive = small, poorly fitted or top-dose-only effect, or another doubt; inactive = no such curve, though single readings can be large; an effect the other way counts as inactive or inconclusive.
# Target: Calcium and integrin-binding protein 1 (Homo sapiens) (UniProt Q99828)
# Experiment: Validation qHTS for Identification of Calcium Integrin Binding protein 1 (CIB1) Competitor (AID 1508618)
# Conditions: CIB1-GST / FITC-alphaIIb peptide fluorescence polarization; series mostly up to 114 µM
# In short: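 CIB1-GST (1 uM final) in 5 mM HEPES pH 7.4, 125 mM NaCl, 5 mM CaCl2, 0.01% Tween20 was preincubated 15 min at room temperature with compound (up to 114 uM), then FITC-alphaIIb peptide (100 nM) added for 15 min; fluorescence polarization read.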
# Potency is the fitted concentration of half-maximal effect.
# Chain of Calcium and integrin-binding protein 1 (Homo sapiens) (Q99828 whole entry, looked up): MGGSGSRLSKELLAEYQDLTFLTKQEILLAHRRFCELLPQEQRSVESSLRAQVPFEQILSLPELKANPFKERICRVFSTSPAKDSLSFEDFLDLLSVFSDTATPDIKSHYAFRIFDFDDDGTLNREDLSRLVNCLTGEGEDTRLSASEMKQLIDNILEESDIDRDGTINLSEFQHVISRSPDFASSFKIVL
row,Compound,Potency
1,Oc1ccc(Cn2cc[nH]c2=S)cc1,inactive
2,NOCC(=O)O,inactive
3,NC1(C(=O)O)CCCCC1,inactive
4,Cc1ccccc1/C=C/C1=NCCN1,inactive
5,COc1ccc(-c2cc3ncc(C)n3c(Nc3ncccc3C(N)=O)n2)cc1OC,inactive
6,O=c1cc(O)cc(/C=C/c2ccc(O)c(O)c2)o1,inactive
7,CCN(CC)CCCCCCCCOC(=O)c1cc(OC)c(OC)c(OC)c1,inactive
8,CC(=O)NCCc1c[nH]c2ccc(O)cc12,inactive
9,C[C@H]1CC2C3CCC4=CC(=O)C=C[C@]4(C)[C@@]3(Cl)[C@@H](O)C[C@]2(C)[C@@]1(O)C(=O)CO (stereo partly specified),inactive
10,CC(C)[C@@H]1CC[C@@H](C)C[C@@H]1P(=O)(c1ccccc1)c1ccccc1,inactive
11,CN(C)C(=O)/N=N/C(=O)N(C)C,inactive
12,NC(N)=NC(N)=Nc1cccc(Cl)c1,inactive
13,c1ccc(CN2CCC3(CCCc4ccccc43)CC2)cc1,inactive
14,O=C(O)c1cc2cc(F)ccc2[nH]1,inactive
15,C=CCN1CCc2c(cc(O)c(O)c2Cl)C(c2ccccc2)C1 (stereo unspecified),inactive
16,CCCn1c(=O)c2[nH]c(C3CCCC3)nc2n(CCC)c1=O,inactive
17,Cn1c(=O)c2[nH]c(C3CCCC3)nc2n(C)c1=O,inactive
18,NC(=O)CNCCC(c1ccccc1)c1ccccc1,inactive
19,NCCC1CCCC(CCN)N1 (stereo unspecified),inactive

row,Compound,Potency
1,CNC(=O)c1cc2c(cn1)[nH]c1ccccc12,inactive
2,Nc1ccc2c3c(cccc13)C(=O)NC2=O,2.51 µM (active)
3,c1ccc2c(c1)CC(N1CCN(c3cccc4c3OCCO4)CC1)C2,inactive
4,O=c1ccc2c(OCCCCc3ccccc3)c3ccoc3cc2o1,inactive
5,Cn1c(=O)[nH]c2ncn(C)c2c1=O,inactive
6,Nc1nc2ccc(Cl)cc2c2nc(-c3ccco3)nn12,inactive
7,N#Cc1cc([N+](=O)[O-])c2sc(C(N)=O)[n+]([O-])c2c1,inactive
8,COC(=O)[C@H](NC(=O)c1cc(-c2ccccc2)nc2ccccc12)c1ccccc1,inactive
9,Cn1cc(C(=O)OCC2CCN(CCNS(C)(=O)=O)CC2)c2ccccc21,inactive
10,COc1cc(/C=C(\C#N)C(=O)c2ccc(O)c(O)c2)cc(I)c1O,inactive
11,O=c1cc(-c2ccccc2F)[nH]c2cc3c(cc12)OCO3,inactive
12,CCCN(CCc1ccccc1)C1CCc2c(O)cccc2C1 (stereo unspecified),inactive
13,CN(C)CCC(c1ccc(Br)cc1)c1ccccn1 (stereo unspecified),inactive
14,CCCCCCC(=O)OC1CC(C)(C)NC(C)(C)C1,inactive
15,c1ccc(C(NCc2cccnc2)(c2ccccc2)c2ccccc2)cc1,inactive
16,CN1C2CCC1CC(OC(c1ccccc1)c1ccccc1)C2 (stereo unspecified),inactive
17,CN1CCCC1CCOC(C)(c1ccccc1)c1ccc(Cl)cc1 (stereo unspecified),inactive
18,S=C(S)N1CCCC1,inactive

# System: not listed separately
# Experiment: Confirmatory qHTS for small molecule stabilizers of the endoplasmic reticulum resident proteome: Secreted ER Calcium Modulated Protein (SERCaMP) assay (AID 1508628); note: nearly all actives have a fitted effect of over 40% in size
# Conditions: SERCaMP secreted luciferase ER calcium/proteostasis reporter; series mostly up to 76.3 µM
# In short: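 GLuc-SERCaMP-expressing SH-SY5Y cells, pretreated 16 h with compound, are challenged with thapsigargin to empty ER calcium stores; after 4 h, coelenterazine is added directly to the medium and luminescence is imaged.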
row,Compound,Potency
1,Cc1ccccc1/C=C/C1=NCCN1,11.2 µM (active)
2,O=c1cc(O)cc(/C=C/c2ccc(O)c(O)c2)o1,20 µM (active)
3,N#Cc1cc([N+](=O)[O-])c2sc(C(N)=O)[n+]([O-])c2c1,inactive

# System: not listed separately
# Experiment: Primary qHTS for small molecule stabilizers of the endoplasmic reticulum resident proteome: Secreted ER Calcium Modulated Protein (SERCaMP) assay (AID 1508630)
# Conditions: SH-SY5Y GLuc-SERCaMP (Gaussia luciferase released on ER calcium loss) secretion, thapsigargin, luminescence; series mostly up to 38.4 µM
# In short: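 The SH-SY5Y reporter protocol was run at 3 concentrations up to 38.3 uM (primary) or 11 concentrations (follow-up): 16 h compound, 100 nM thapsigargin for 4 h, then extracellular luciferase luminescence.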
row,Compound,Potency
1,Oc1ccc(Cn2cc[nH]c2=S)cc1,inactive
2,NOCC(=O)O,inactive
3,NC1(C(=O)O)CCCCC1,inactive
4,CCN(CC)CCCCCCCCOC(=O)c1cc(OC)c(OC)c(OC)c1,inactive
5,CC(=O)NCCc1c[nH]c2ccc(O)cc12,inactive
6,C[C@H]1CC2C3CCC4=CC(=O)C=C[C@]4(C)[C@@]3(Cl)[C@@H](O)C[C@]2(C)[C@@]1(O)C(=O)CO (stereo partly specified),inactive
7,CC(C)[C@@H]1CC[C@@H](C)C[C@@H]1P(=O)(c1ccccc1)c1ccccc1,inactive
8,CN(C)C(=O)/N=N/C(=O)N(C)C,inactive
9,NC(N)=NC(N)=Nc1cccc(Cl)c1,inactive
10,c1ccc(CN2CCC3(CCCc4ccccc43)CC2)cc1,inactive
11,O=C(O)c1cc2cc(F)ccc2[nH]1,inactive
12,C=CCN1CCc2c(cc(O)c(O)c2Cl)C(c2ccccc2)C1 (stereo unspecified),inactive
13,CCCn1c(=O)c2[nH]c(C3CCCC3)nc2n(CCC)c1=O,inactive
14,Cn1c(=O)c2[nH]c(C3CCCC3)nc2n(C)c1=O,inactive
15,NC(=O)CNCCC(c1ccccc1)c1ccccc1,inactive
16,NCCC1CCCC(CCN)N1 (stereo unspecified),inactive

row,Compound,Potency
1,CNC(=O)c1cc2c(cn1)[nH]c1ccccc12,inactive
2,Nc1ccc2c3c(cccc13)C(=O)NC2=O,inactive
3,c1ccc2c(c1)CC(N1CCN(c3cccc4c3OCCO4)CC1)C2,inactive
4,O=c1ccc2c(OCCCCc3ccccc3)c3ccoc3cc2o1,inactive
5,Cn1c(=O)[nH]c2ncn(C)c2c1=O,inactive
6,Nc1nc2ccc(Cl)cc2c2nc(-c3ccco3)nn12,inactive
7,COC(=O)[C@H](NC(=O)c1cc(-c2ccccc2)nc2ccccc12)c1ccccc1,inactive
8,Cn1cc(C(=O)OCC2CCN(CCNS(C)(=O)=O)CC2)c2ccccc21,inactive
9,COc1cc(/C=C(\C#N)C(=O)c2ccc(O)c(O)c2)cc(I)c1O,11.2 µM (active)
10,O=c1cc(-c2ccccc2F)[nH]c2cc3c(cc12)OCO3,inactive
11,CCCN(CCc1ccccc1)C1CCc2c(O)cccc2C1 (stereo unspecified),inactive
12,CN(C)CCC(c1ccc(Br)cc1)c1ccccn1 (stereo unspecified),inactive
13,CCCCCCC(=O)OC1CC(C)(C)NC(C)(C)C1,inactive
14,c1ccc(C(NCc2cccnc2)(c2ccccc2)c2ccccc2)cc1,inactive
15,S=C(S)N1CCCC1,inactive
